ST2 IL33 inh: blocks human ST2 binding to IL-33; Q01638; AlphaLISA ST2-Fc/biotin-IL-33 interaction, 1 h; inhibition, % for hits at 17 µM; hit rate 2.3% among 78,000; in the data active = inhibition above about 30%
Target sequence (Q01638 whole entry, looked up): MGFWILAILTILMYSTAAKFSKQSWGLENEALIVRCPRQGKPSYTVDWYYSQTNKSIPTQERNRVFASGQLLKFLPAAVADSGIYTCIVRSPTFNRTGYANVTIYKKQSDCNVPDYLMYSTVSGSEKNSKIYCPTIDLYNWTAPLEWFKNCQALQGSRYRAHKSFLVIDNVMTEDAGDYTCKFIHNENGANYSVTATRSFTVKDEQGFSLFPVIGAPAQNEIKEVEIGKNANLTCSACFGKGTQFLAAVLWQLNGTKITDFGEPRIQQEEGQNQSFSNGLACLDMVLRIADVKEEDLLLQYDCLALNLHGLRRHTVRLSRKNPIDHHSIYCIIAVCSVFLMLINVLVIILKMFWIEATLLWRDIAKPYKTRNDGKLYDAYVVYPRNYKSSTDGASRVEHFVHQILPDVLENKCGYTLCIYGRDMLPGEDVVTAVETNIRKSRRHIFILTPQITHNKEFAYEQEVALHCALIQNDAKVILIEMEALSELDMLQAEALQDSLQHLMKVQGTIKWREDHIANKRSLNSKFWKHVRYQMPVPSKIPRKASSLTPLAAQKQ
Numbers stand for hits. The full list was thinned out, with hits kept by preference.

For Cc1[nH]c2c(c1C(=O)N1CCCC3(CN(C)C(=O)O3)C1)C(=O)CCC2 (stereo not given) the results were ST2 IL33 inh inactive.
COc1ccc(N(CC(=O)Nc2ccc(C)c(Cl)c2)S(C)(=O)=O)cc1 was read as ST2 IL33 inh inactive.
For CCOC(=O)c1c(NC(=O)c2ccccc2SC)sc2c1CCC2 the results were ST2 IL33 inh inactive.
For O=C(c1cc(CN2CCC(Cc3ccccc3)CC2)on1)N1CCCC1 the results were ST2 IL33 inh inactive.
Screening CN1CC2(CCCN(C(=O)c3cc(-c4ccsc4)n[nH]3)CC2)OC1=O (stereo not given) returned ST2 IL33 inh inactive.
For O=[N+]([O-])c1cc(C(F)(F)F)ccc1N1CCN(S(=O)(=O)c2ccccc2)CC1 the results were ST2 IL33 inh inactive.
`COc1ccccc1NC(=O)c1c(NC(=O)C(C)(C)C)sc2c1CCC2` gave ST2 IL33 inh inactive.
For CSCC(C)NCCCc1nc2ccc(F)cc2[nH]1 (stereo not given) the results were ST2 IL33 inh inactive.
CCOC(=O)c1nn(CC)c2c1CN(C(=O)Cc1ccc(N3CCNC3=O)cc1)CC2 was read as ST2 IL33 inh inactive.
O=[N+]([O-])c1cccc(-c2noc([C@@H]3C[C@@H](O)CN3Cc3ccc(Cl)cc3)n2)c1 was read as ST2 IL33 inh inactive.
For Cc1cccc(-n2nc3c(c2NC(=O)c2cccs2)CS(=O)C3)c1C (stereo not given) the results were ST2 IL33 inh inactive.
`Cc1ccc(-n2c(SCC(=O)Nc3cc(C)on3)nc3c(c2=O)SCC3)cc1` gave ST2 IL33 inh inactive.
Cc1ccc(-c2nc(S(=O)(=O)c3ccc(C)cc3)c(N3CCOCC3)o2)cc1 was read as ST2 IL33 inh inactive.
For O=[N+]([O-])c1cc(C(F)(F)F)ccc1NCCc1ccccc1 the results were ST2 IL33 inh 33%.
For O=C(O)c1cc(N2C(=O)C3C4CCC(C4)C3C2=O)ccc1Cl (stereo not given) the results were ST2 IL33 inh inactive.
O=C1NN(c2ccc(Cl)c(Cl)c2)C(=O)/C1=C/c1ccc(-c2ccc3c(c2)C(=O)NC3=O)o1 was read as ST2 IL33 inh inactive.
`CN(C)C(=O)c1ccc2c(c1)N(CC(=O)N1CCN(Cc3ccccc3)CC1)C(=O)C1CCCCN21` (stereo not given) gave ST2 IL33 inh inactive.
Screening CC(C)(CNC(=O)c1cn(C/C=C/c2ccccc2)nn1)N1CCOCC1 returned ST2 IL33 inh inactive.
O=S(=O)(NCCc1csc(-c2ccncc2)n1)NCc1ccccc1 was read as ST2 IL33 inh inactive.
`Cc1cccn2c(=O)c(C=NCc3ccco3)c(Nc3ccc(Cl)cc3)nc12` gave ST2 IL33 inh 34%.
Screening CCOC(=O)CSc1ncnc2nc[nH]c12 returned ST2 IL33 inh inactive.
COc1ccc(OC)c(/C=C2\N=C(c3ccc(OC)c([N+](=O)[O-])c3)OC2=O)c1 was read as ST2 IL33 inh inactive.
Screening Cc1[nH]c2ccc(Cl)cc2c(=O)c1CN1CCOCC1 returned ST2 IL33 inh inactive.
CCOc1ccccc1NC(=O)CC1Sc2ccc(C(F)(F)F)cc2NC1=O (stereo not given) was read as ST2 IL33 inh inactive.
Screening Cc1ccc2c(c1)N(CC(=O)NCc1ccccn1)C(=O)CO2 returned ST2 IL33 inh inactive.
For CCc1c(O)nc(SC)n(-c2ccccc2)c1=O the results were ST2 IL33 inh inactive.
COc1ccc(/C=N\OCC(=O)Nc2sc3c(c2C#N)CC(C)(C)NC3(C)C)cc1OC was read as ST2 IL33 inh inactive.
Cc1ccc(/C=c2\sc3nc(-c4ccc(OC(C)C)cc4)nn3c2=O)o1 was read as ST2 IL33 inh inactive.
COc1cccc(NC(=O)CN(c2ccc(Cl)c(Cl)c2)S(C)(=O)=O)c1 was read as ST2 IL33 inh 96%.
Cc1ccc(F)cc1NC(=O)COc1ccc(Cl)cc1 was read as ST2 IL33 inh inactive.
Screening COc1cc2[nH]c(=O)nc(NCc3ccccc3)c2cc1OC returned ST2 IL33 inh inactive.
`Cc1ccc(C)n1-c1cccc(C(=O)O)c1` gave ST2 IL33 inh 96%.
For O=[N+]([O-])c1ccc(CSc2nc3ccccc3o2)cc1 the results were ST2 IL33 inh 35.0%.
Screening Cc1ccccc1Nc1ncnc2c1cnn2-c1ccc(Cl)cc1 returned ST2 IL33 inh inactive.
COCCC(=O)N[C@H]1CC[C@]2(C)CC[C@@H]([C@H](C)C(=O)NC3CC3)[C@H](O)[C@H]2[C@@H]1C was read as ST2 IL33 inh inactive.
Screening Cc1ccc2ccc(C(Nc3ccccn3)c3ccc(N(C)C)cc3)c(O)c2n1 (stereo not given) returned ST2 IL33 inh 41.0%.
`Cc1cc(C)n(CC(O)Cn2c(C)c(C)c3ccccc32)n1` (stereo not given) gave ST2 IL33 inh inactive.
Cc1ccc(-n2c(SCC(=O)c3ccccc3)nc3c(c2=O)SCC3)cc1 was read as ST2 IL33 inh inactive.
COc1cc(/C=C2/SC(N3CCC(C)CC3)=NC2=O)cc(OC)c1OC was read as ST2 IL33 inh inactive.
`COCCNC(=O)c1ccc(/C=C2\Sc3ccccc3N(Cc3ccc(F)cc3)C2=O)cc1` gave ST2 IL33 inh inactive.
Screening COc1ccc(Cl)cc1N1C(=O)c2c(C)nc3ccccc3c2C1=O returned ST2 IL33 inh 31%.
For CN1CCC(N(C)C(=O)CCC2CCCN(Cc3cnn(-c4ccc(F)cc4)c3)C2)CC1 (stereo not given) the results were ST2 IL33 inh inactive.
`CC(C)c1ccc(/C=C2/SC(=Nc3ccccc3)NC2=O)cc1` gave ST2 IL33 inh 37%.
For COc1cccc(OC)c1CNC(=O)CC1NC(=O)c2ccccc21 (stereo not given) the results were ST2 IL33 inh inactive.
For CC1OC(OC2C(O)C(OCCc3ccc(O)c(O)c3)OC(CO)C2OC(=O)/C=C/c2ccc(O)c(O)c2)C(OC2OCC(O)C(O)C2O)C(O)C1O (stereo not given) the results were ST2 IL33 inh inactive.
COc1cc(C2C3=C(CCCC3=O)NC3=C2C(=O)c2ccccc23)ccc1O (stereo not given) was read as ST2 IL33 inh inactive.
Screening Cc1ccc(C2N3CC4(C(C)C)CN2CC(C(C)C)(C3)C4=O)cc1 (stereo not given) returned ST2 IL33 inh inactive.
For CCOc1ccc(/C=C2\SC(=O)N(CC(=O)N3CCOCC3)C2=O)cc1OCC the results were ST2 IL33 inh inactive.
For Cc1cc([N+](=O)[O-])ccc1NC(=O)CC(C)c1ccccc1 (stereo not given) the results were ST2 IL33 inh inactive.
COc1ccccc1N=Cc1c(O)ccc2oc3c(c12)CCCC3 was read as ST2 IL33 inh 31%.
Screening COc1ccc2cc3cc(C(=O)NC(C)CCc4ccccc4)oc3nc2c1 (stereo not given) returned ST2 IL33 inh inactive.
`CNc1nc2c(C)cccn2c(=O)c1C=Nc1ccccc1` gave ST2 IL33 inh 33%.
Screening Cc1ccc(N2C(=O)S/C(=C\c3ccc(O)cc3)C2=O)cc1 returned ST2 IL33 inh inactive.
Screening O=C1NC(=O)/C(=C\c2ccc(Cl)cc2Cl)S1 returned ST2 IL33 inh 31%.
For CCN(C)c1ccc(/C=C2/C(=O)NN(c3ccc(Cl)c(Cl)c3)C2=O)cc1 the results were ST2 IL33 inh inactive.
Screening N#CC1=C(N)Oc2n[nH]c(-c3ccc4ccccc4c3)c2C1c1ccc2c(c1)OCO2 (stereo not given) returned ST2 IL33 inh inactive.
For O=C(CN1C(=O)c2ccccc2C1=O)Nc1ccc(Br)cc1C(=O)O the results were ST2 IL33 inh inactive.
For Cc1ccc2c(c1)c1c(n2CCC#N)C(=O)CCC1 the results were ST2 IL33 inh inactive.
`Cc1ccc(S(=O)(=O)N2CCCCC2)cc1C(=O)NC1CCCCC1` gave ST2 IL33 inh inactive.
Screening Cc1cc([N+](=O)[O-])c(C)cc1-c1ccc(/C=C(\C#N)c2nc3ccccc3[nH]2)o1 returned ST2 IL33 inh 38.0%.
Screening c1ccc(C2(CNc3ccccn3)CCCC2)cc1 returned ST2 IL33 inh inactive.
Screening CC(=O)N(C1=C(N2CCCCC2)C(=O)c2ccccc2C1=O)c1cccc(Cl)c1 returned ST2 IL33 inh 61%.
`Cc1occc1-c1nnc(SCC(=O)NCc2ccccc2)n1-c1ccccc1` gave ST2 IL33 inh inactive.
`O=C(CCc1nc2sc3c(c2c(=O)[nH]1)CCCC3)NCc1ccccn1` gave ST2 IL33 inh inactive.
